Data on ten molecules can be found in PubChem BioAssay.

Assay [1] can be described thus: resazurin metabolic signal in HepG2 cells – cell-based, resazurin fluorescence, 24 h, PK04 Diversity Set, profiling panel (AID 1172). Note: test concentration not given here. As to conditions: HepG2 viability, higher = more signal.
Assay [2] in a line: budding yeast growth changes without added modifier – OD600, strain BY4716, 24 h, basal condition, primary screen (AID 1173). As to conditions: S. cerevisiae BY4716 growth, OD600, 24 h; higher = more signal, called active from +8 up or from −8 down.
Assay [3] in a line: viability profiling in MM1S myeloma cells – cell-based, resazurin fluorescence, basal, 24 h, PK04 Diversity Set, profiling panel (AID 1174). Note: test concentration not given here. As to conditions: higher = more signal, called active from +8 up or from −8 down.
In assay [4] the target is Dihydroorotate dehydrogenase (quinone), mitochondrial (Plasmodium falciparum (isolate 3D7)) (UniProt Q08210). Kind of assay: inhibition of P. falciparum DHODH – biochemical, C-terminal His tag, absorbance 600 nm, primary screen (AID 1175).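 Note: recombinant parasite enzyme with a five histidine tag at its C terminus; test concentration not given here.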 To be noted: PfDHODH enzyme, DCIP absorbance 600 nm; higher = more signal, called active from +8 up or from −8 down.
Assay [5] can be described thus: inhibition of PAO1 biofilm formation – strain PAO1, LB-PBS medium, absorbance 600 nm, primary screen (AID 1176). Note: test concentration not given here. To be noted: P. aeruginosa PAO1 growth/biofilm, A600, 12 h; higher = more signal.
Assay [6] can be described thus: growth modulation of vineyard yeast isolate – strain RM11-1a, OD600, basal, 24 h, primary screen (AID 1177).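 Note: cultures grown under basal conditions with no added stressor; test concentration not given here.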 To be noted: S. cerevisiae RM11-1a growth, OD600, 24 h; higher = more signal, called active from +8 up or from −8 down.
Assay [7] in a line: growth of efflux-deficient E. coli DRC39 – strain DRC39, OD650, 24 h, E. coli filamentation inducers, primary screen (AID 1178).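 Note: growth measured as culture turbidity by optical density at 650 nm; test concentration not given here.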 To be noted: E. coli DRC39 acrAB, higher = more signal, called active from +8 up or from −8 down.
Assay [8] can be described thus: growth of efflux-deficient E. coli DRC39 – strain DRC39, OD650, 48 h, E. coli filamentation inducers, primary screen (AID 1179).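 Note: screen aims at cell division blockers that make cells filament.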 As to conditions: E. coli DRC39 delta-acrAB growth, higher = more signal, called active from +8 up or from −8 down.
Assay [9] can be described thus: viability profiling in RPMI8226 myeloma cells – cell-based, resazurin fluorescence, basal, 24 h, PK04 Diversity Set, profiling panel (AID 1180).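 Note: RPMI8826 multiple myeloma cell line at 5000 cells per well; test concentration not given here.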 As to conditions: higher = more signal.
In assay [10] the target is E3 ubiquitin-protein ligase XIAP (Homo sapiens) (UniProt P98170). Kind of assay: small molecules binding XIAP protein – biophysical, small-molecule microarray, fluorescence 635 nm, primary screen (AID 1181).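 Note: score merges 667 nm emission and signal to noise over triplicate slides.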 As to conditions: higher = more signal.

Structures are written as SMILES. Activity calls are given as the source filed them. Unless noted, the rule behind the calls is not given here.

Sequence of E3 ubiquitin-protein ligase XIAP (Homo sapiens) (P98170 whole entry, looked up): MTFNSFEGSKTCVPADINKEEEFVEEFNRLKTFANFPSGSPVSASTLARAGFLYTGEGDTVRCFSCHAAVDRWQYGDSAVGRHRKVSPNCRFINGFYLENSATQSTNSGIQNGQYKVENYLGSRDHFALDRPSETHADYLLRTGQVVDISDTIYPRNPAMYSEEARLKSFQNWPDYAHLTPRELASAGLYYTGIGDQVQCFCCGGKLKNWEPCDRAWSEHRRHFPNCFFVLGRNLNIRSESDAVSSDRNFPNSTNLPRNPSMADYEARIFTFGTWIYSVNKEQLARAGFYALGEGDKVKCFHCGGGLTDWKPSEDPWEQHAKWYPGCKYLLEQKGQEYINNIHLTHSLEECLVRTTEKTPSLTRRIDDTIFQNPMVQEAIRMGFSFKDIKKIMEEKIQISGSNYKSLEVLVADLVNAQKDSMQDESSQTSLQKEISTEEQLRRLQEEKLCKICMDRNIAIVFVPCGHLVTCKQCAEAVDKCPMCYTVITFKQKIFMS
Sequence of Dihydroorotate dehydrogenase (quinone), mitochondrial (Plasmodium falciparum (isolate 3D7)) (Q08210 whole entry, looked up): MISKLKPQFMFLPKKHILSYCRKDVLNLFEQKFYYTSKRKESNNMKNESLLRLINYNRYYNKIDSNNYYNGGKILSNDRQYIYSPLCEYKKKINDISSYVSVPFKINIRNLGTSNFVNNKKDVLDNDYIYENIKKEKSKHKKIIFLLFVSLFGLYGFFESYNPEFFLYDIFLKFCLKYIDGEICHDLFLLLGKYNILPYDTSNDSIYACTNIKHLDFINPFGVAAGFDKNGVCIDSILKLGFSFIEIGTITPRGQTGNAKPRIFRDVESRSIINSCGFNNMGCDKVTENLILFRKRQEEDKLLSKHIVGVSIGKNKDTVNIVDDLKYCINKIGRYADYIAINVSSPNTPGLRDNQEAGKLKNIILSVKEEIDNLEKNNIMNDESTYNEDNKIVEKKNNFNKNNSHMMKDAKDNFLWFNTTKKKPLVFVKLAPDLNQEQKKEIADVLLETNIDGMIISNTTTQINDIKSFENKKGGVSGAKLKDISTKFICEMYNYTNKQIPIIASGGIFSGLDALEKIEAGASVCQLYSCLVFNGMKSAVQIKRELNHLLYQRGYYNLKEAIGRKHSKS

Turning to `O=C(CS)NCCCCCNC(=O)[C@@H]1C[C@@H]2C(=O)N3CCC[C@H]3C(=O)N2[C@@H]1c1ccc(O)cc1`, the z-score was -0.196 in [1]; -0.419 (inactive) in assay [2]; -0.0752 (inactive) in assay [3]; -0.102 (inactive) in [5]; 0.132 (inactive) in assay [6]; -0.651 (inactive) in assay [7]. Moreover, the z-score in [8] is -0.265 (inactive); in [9], -0.0255. Besides, the values for the composite z-score in assay [4] and in assay [10] were 0.252 (inactive) and -0.127, respectively.

Turning to `CCOC(=O)C[C@H]1[C@H](OC(=O)c2cc3ccccc3oc2=O)[C@@H](NC(=O)c2ccc3ccccc3n2)c2cc(OCCCO)ccc2N1C(=O)c1ccc2ccccc2n1`, the z-score is 0.165 in [1]; -0.535 (inactive) in [2]; 0.35 (inactive) in assay [3]; -0.766 (inactive) in [5]; -0.361 (inactive) in assay [6]; 1.72 (inactive) in assay [7]. Also, the values for the z-score in assay [8] and in assay [9] were 0.627 (inactive) and -0.594, respectively. The figures for the composite z-score in assay [4] and in assay [10] were 0.315 (inactive) and 0.035, respectively.

With `C[N+](C)(C)CCCCNC(=O)[C@H]1C[C@H]2C(=O)NCC(=O)N2[C@H]1c1ccc(O)cc1`, the z-score in assay [1] is -0.103; in assay [2], 0.105 (inactive); in assay [3], -0.511 (inactive); in assay [5] it was 0.28 (inactive); in [6], -0.279 (inactive); in [7] it was 0.703 (inactive). Moreover, the values for the z-score in assay [8] and in assay [9] were 1.35 (inactive) and -0.253, respectively. In addition, the composite z-score in [4] is -29.2 (active); in assay [10], -0.17.

Regarding `COCCOC(=O)N1C(=O)[C@@]2(c3cc(C#Cc4ccc(OC)cc4)ccc31)[C@H](c1ccc(OCCO)cc1)N1[C@H](c3ccccc3)[C@H](c3ccccc3)OC(=O)[C@H]1[C@@H]2C(N)=O`, the z-score in assay [1] is -0.83; in [2], 1.71 (inactive); in assay [3], -1.85 (inactive); in assay [5], 3.36 (inactive); in assay [6], 2.82 (inactive); in [7] it was 0.721 (inactive). For the same molecule, the values for the z-score in assay [8] and in assay [9] were 0.366 (inactive) and -2.36, respectively. Besides, the values for the composite z-score in assay [4] and in assay [10] were -0.675 (inactive) and 0.269, respectively.

Consider `C=CCOC(=O)[C@@H]1[C@H]2C(=O)O[C@H](c3ccccc3)[C@H](c3ccccc3)N2[C@H](c2ccc(OCCOC(=O)[C@H]3C[C@H]4C(=O)N[C@@H](Cc5ccccc5)C(=O)N4[C@H]3c3cccc(OCCO)c3)cc2)[C@@]12C(=O)Nc1ccc(I)cc12`, for which the z-score is -0.208 in [1]; -0.215 (inactive) in assay [2]; -1.94 (inactive) in assay [3]; 0.199 (inactive) in assay [5]; 2.13 (inactive) in assay [6]; -0.847 (inactive) in [7]. In addition, the figures for the z-score in assay [8] and in assay [9] were 0.573 (inactive) and -1.01, respectively. In addition, the composite z-score was -3.73 (inactive) in assay [4] and -0.128 in assay [10].

Consider `C=C[C@H](C)[C@H](OC(=O)Nc1ccc(SC)cc1)c1ccc(O)c2ccccc12`, for which the z-score in [1] is -1.13; in assay [2] it was -18.5 (active); in [3], -3.69 (inactive); in assay [5], 0.802 (inactive); in assay [6], -3.62 (inactive); in assay [7] it was -1.46 (inactive). Further, the values for the z-score in assay [8] and in assay [9] were -1.6 (inactive) and -2.55, respectively. Further, the composite z-score in [4] is -2.47 (inactive); in assay [10], 0.0528.

On to `COCCCNC(=O)[C@]1(Cc2ccccc2)N=C(c2ccc(OCCCO)cc2)O[C@@H]1c1ccccc1N=[N+]=[N-]`, for which the z-score in [1] is 0.0754; in assay [2], -1.75 (inactive); in [3] it was -2.61 (inactive); in assay [5], -0.674 (inactive); in assay [6] it was -0.355 (inactive); in assay [7], 1.27 (inactive). For the same molecule, the z-score in [8] was 0.642 (inactive); in assay [9], -2.73. In addition, the composite z-score in assay [4] is 0.828 (inactive); in [10], -0.02.

On to `COc1ccc(CCNC(=O)[C@@H]2c3ccccc3C(=O)N(Cc3ccccc3C(F)(F)F)[C@H]2c2ccc(CO)cc2)cc1`, for which the z-score in [1] is 0.743; in assay [2] it was 0.415 (inactive); in assay [3] it was 0.711 (inactive); in assay [5], -0.77 (inactive); in assay [6] it was 1.51 (inactive); in [7] it was 0.709 (inactive). Also, the values for the z-score in assay [8] and in assay [9] were 0.633 (inactive) and 0.837, respectively. Further, the composite z-score in assay [4] was 0.717 (inactive); in [10] it was 0.0819.

As to `[N-]=[N+]=Nc1ccccc1[C@@H]1OC(c2ccc(OCCCO)cc2)=N[C@]1(CCS(=O)(=O)c1ccccc1)C(=O)NCc1ccccc1`, the z-score in assay [1] is -0.287; in [2], 1.18 (inactive); in [3] it was -0.37 (inactive); in assay [5], 0.727 (inactive); in assay [6], 1.4 (inactive); in assay [7], 0.439 (inactive). For the same molecule, the z-score in assay [8] was 1.01 (inactive); in assay [9], -0.893. The values for the composite z-score in assay [4] and in assay [10] were -2.59 (inactive) and 0.125, respectively.

In the case of `C/C=C/[C@@H](CCn1cc([C@H](O)c2ccccc2)nn1)[Si](C)(C)c1ccc(OC)cc1`, the z-score in assay [1] was 0.121; in [2] it was -1.5 (inactive); in assay [3] it was -0.567 (inactive); in assay [5], 0.0002 (inactive); in [6] it was 0.72 (inactive); in [7], 0.508 (inactive). The z-score in [8] is -0.253 (inactive); in assay [9] it was -0.472. In addition, the composite z-score in assay [4] was -0.222 (inactive); in [10], -0.0918.
